Several values for one entry are separate records, joined by “and”; a condition that tells them apart may be missing. Identical values can stand only once. This is part of a sample that, as a whole, favours compounds with a hit. Of some 83,000 tested, about 20% had one in any assay.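 Results are percent growth after 48 hours of single-concentration exposure. 100 means growth as in untreated cells, lower positive values show inhibition; negative values down to -100 show cell death.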 Values without a mark were called inactive. Activity calls are given as the source filed them.
These molecules were tested on HS 578T breast (assay: NCI-60 one-dose screen, 48 h (100 = growth as untreated, 0 = no growth, -100 = all killed)). Conditions: 10 µM.
Description: Growth inhibition of the HS 578T human tumor cell line is measured as a screen for anti-cancer activity. Cells are grown in 96 well plates and exposed to the test compound for 48 hours. Compounds are tested at a single concentration, which is 10^-5 M for most compounds. The reported endpoint is percent growth (GI% or GIPRCNT), where numbers from 0 - 100% represent growth inhibition, and numbers from -100% - 0 represent cell death. For example, a value of 40 represents 60% growth inhibition. A value of 0 means no net growth occurred over the course of the experiment. A value of -40 indicates 40% of cells at the beginning of the experiment died by the end of the experiment. A value of -100 means all cells are dead at the end of the experiment.
NCI-60 Human Tumor Cell Lines Screen was performed using the standard one-dose NCI protocol, which is described in more detail at https://dtp.cancer.gov/discovery_development/nci-60/default.htm.
Compounds with GIPRCNT values below 10 were considered active. Activity score was based on GIPRCNT using the following formula: […]
Score is 0 for GIPRCNT values of 100 or above, 50 for GIPRCNT values of 0, and 100 for GIPRCNT values of -100.
With `O=C(O)c1c(Cl)c(Cl)c(Cl)c(Cl)c1-c1c2cc(I)c(=O)c(I)c-2oc2c(I)c(O)c(I)cc12` the growth was 107% and 93.5%.
Molecule `O=C(Nc1c(Cl)cccc1Cl)Oc1cccc2cccnc12` has a growth of 90.6%.
For `COc1ccc(-c2cscc2N)cc1`, the growth was 106%.
`O=C(Nc1cccc(Br)c1)Oc1cccc2cccnc12` was tested, and the growth was 110%.

Same assay, conditions: 10 µM unless noted
`CCOC(=O)c1c(C)[nH]c(CO)c1C` showed a growth of 109%.
With `Cc1ccc(N=C=C(c2ccccc2)c2ccccc2)cc1` the growth was 91.1%.
`N[C@H](C(=O)O)[C@@H]1CC(Cl)=NO1` showed a growth of 27.2% [20 µM].
In the case of `Oc1c(Br)cc(Cl)cc1C(c1cc(Cl)cc(Br)c1O)C(Cl)(Cl)Cl`, the growth is reported as 21.2%.
Molecule `O=C1N[C@H]2[C@H](CS[C@H]2CCCCC(=O)N(CCP(c2ccccc2)c2ccccc2)CCP(c2ccccc2)c2ccccc2)N1` has a growth of 84.4%.
With `CN(C)C(=O)SC1=C(c2c(Cl)cccc2Cl)C(=O)c2ccccc21` the growth was 21.4%.
In the case of `COC(=O)[C@@]12OC[C@]34[C@H]([C@@H](O)[C@@H]1O)[C@@]1(C)[C@H](O)C(=O)C=C(C)[C@@H]1C[C@H]3OC(=O)C(OC(C)=O)[C@@H]24` (stereo not given in full), the growth is reported as -33% (active).
Work on `O=C1NC(=O)/C(=C/C=C/c2ccccc2)S1` yielded a growth of 93.3%.
`CC1OC(OC2C(OC3CCC4(C)C(CCC5(C)C4CC=C4C6CC(C)(C)CCC6(CO)C(O)CC45C)C3(C)C)OC(C(=O)O)C(OC3OC(COC4OC(CO)C(O)C(O)C4O)C(O)C(O)C3O)C2O)C(O)C(O)C1O` (stereo not given) was tested, and the growth was -35.2% (active).
`N#CC1C(=O)SC2c3ccccc3C(=O)c3ccccc3C12` (stereo not given) showed a growth of 96.2%.
Molecule `CCCCCC(CCCCC)C(=O)O` has a growth of 104%.
Molecule `COc1ccccc1/C=C\C(=O)c1ccccc1` has a growth of 86%.
`CCC(=O)Sc1ccccc1C(=O)Nc1ccc(Cl)cc1` showed a growth of 54.5%.
Work on `N#CSCC(=O)c1ccc(Cl)cc1` yielded a growth of 70.5%.
`O=C(O)C1C2CC3C(OC(=O)C31)C2Br` (stereo not given) was tested, and the growth was 93.4% and 95.7%.
`O=C(/C=C\c1ccccc1)N1c2ccccc2CC1c1c[nH]c2ccccc12` (stereo not given) gave a growth of 75.3%.
For `O=Nc1ccccc1N=O`, the growth was 84.2%.
Molecule `COc1cc(/C=C(/C)C[N+](=O)[O-])ccc1O` has a growth of 98.7%.
`O=C(/C=C/c1cccc(Cl)c1)c1ccccc1` was tested, and the growth was 108% and 107%.
`NC(N)=N/N=C/c1ccc([N+](=O)[O-])o1` gave a growth of 105%.
`CNc1ccc2c(c1)c1ccccc1n2C` was tested, and the growth was 118%.
For `OC(CNc1ccnc2cc(Cl)ccc12)CNc1ccnc2cc(Cl)ccc12`, the growth was 89%.
`O=C1C2=C(Nc3cc([N+](=O)[O-])ccc3N2)OC1c1c2ccccc2cc2ccccc12` (stereo not given) showed a growth of 73.6%.
For `S=C(NCCNC(=S)[S][Sn]([c]1ccccc1)([c]1ccccc1)[c]1ccccc1)[S][Sn]([c]1ccccc1)([c]1ccccc1)[c]1ccccc1`, the growth was -14.5% (active).
For `CCCCCCCCCCCCCCCCN(CC)CC`, the growth was -25.1% (active).
Work on `Cc1ccc2c(ccc3c[n+]4c5ccccc5ccc4n32)c1` yielded a growth of 14.4%.
With `Cc1ccnc2c1ccc1c(C)ccnc12` the growth was 52.6%.
Work on `O=C1C=CC(=O)N1C1c2ccccc2-c2ccccc21` yielded a growth of 102%.
`COC(=O)c1nc(=S)[nH]c(C(=O)OC)c1C(=O)c1ccc2ccccc2c1` was tested, and the growth was 103%.
Work on `N#Cc1ccc([N+](=O)[O-])o1` yielded a growth of 100%.
In the case of `C=C(Cl)C(=NC(C)(C)C)Nc1ccccc1C`, the growth is reported as 96.5%.
Work on `CC(C)c1ccc2nc3ccc(C(=O)NCCN4CCN(c5ccccc5)CC4)cn3c(=O)c2c1` yielded a growth of 59.2%.

Same assay, conditions: 100 µM
For `O=C(O)c1c(Cl)c(Cl)c(Cl)c(Cl)c1-c1c2cc(I)c(=O)c(I)c-2oc2c(I)c(O)c(I)cc12`, the growth was 27.5%.
For `O=C(Nc1c(Cl)cccc1Cl)Oc1cccc2cccnc12`, the growth was 46.6%.
With `COc1ccc(-c2cscc2N)cc1` the growth was 88.2%.
Molecule `O=C(Nc1cccc(Br)c1)Oc1cccc2cccnc12` has a growth of 79.3%.
